Where “and” joins values, the source holds several entries; their conditions need not be identical. Identical values can stand only once. The whole screen tested about 5,500 compounds, of which about 2,000 (36%) were called active. Roughly 18% stayed inconclusive and do not appear here. No stated cut-off is given here; in the data, active means normalized growth mostly below about 0.91 (no sharp cut-off); inconclusive means no clear call, values can overlap the other calls; inactive means mostly above about 0.92. This is one part of the list.
Test: chemical genetic growth profiling, strain panel (AID 1159580);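 further: tested at 20 µM; growth read once vehicle control cultures reached saturation at 30 °C; 1 = growth at the plate median or of vehicle wells; lower values mean less growth of the strain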
Conditions: S. cerevisiae deletion strains, growth OD

Measured: normalized growth

O=C(O)C(O)C(O)C(=O)O (configuration not stated)
inactive: locus YAL013W, strain DEP1, hits give low values 0.974 | locus YAL021C, strain ccr4, hits give low values 1 | locus YAL026C, strain drs2, hits give low values 0.999 | locus YAL030W, strain snc1, hits give low values 1 | locus YBL061C, strain skt5, hits give low values 0.989 | locus YBR009C, strain hhf1, hits give low values 0.99 | locus YBR021W, strain FUR4, hits give low values 1.02 | locus YBR023C, strain chs3, hits give low values 0.989 | locus YBR171W, strain sec66, hits give low values 0.986 | locus YBR229C, strain ROT2, hits give low values 0.952 | locus YBR231C, strain swc5, hits give low values 0.996 | locus YBR279W, strain paf1, hits give low values 0.985 | locus YCL011C, strain gbp2, hits give low values 0.988 | locus YCL016C, strain dcc1, hits give low values 0.994 | locus YCL029C, strain bik1, hits give low values 0.985 | locus YCL061C, strain MRC1, hits give low values 0.997 | locus YCL069W, strain vba3, hits give low values 0.982 | locus YCR088W, strain abp1, hits give low values 0.992 | locus YDL005C, strain med2, hits give low values 0.984 | locus YDL035C, strain GPR1, hits give low values 0.996 | locus YDL040C, strain nat1, hits give low values 1.01 | locus YDL074C, strain BRE1, hits give low values 0.976 | locus YDL101C, strain DUN1, hits give low values 0.958 | locus YDL134C, strain PPH21, hits give low values 0.986 | locus YDL185W, strain tfp1, hits give low values 0.966 | locus YDL192W, strain arf1, hits give low values 0.985 | locus YDR001C, strain nth1, hits give low values 0.996 | locus YDR069C, strain doa4, hits give low values 0.99 | locus YDR101C, strain arx1, hits give low values 0.994 | locus YDR137W, strain rgp1, hits give low values 0.984 | locus YDR150W, strain NUM1, hits give low values 0.979 | locus YDR159W, strain sac3, hits give low values 0.975 | locus YDR162C, strain NBP2, hits give low values 0.95 | locus YDR195W, strain ref2 0.978 | locus YDR297W, strain sur2, hits give low values 0.99 | locus YDR318W, strain mcm21, hits give low values 0.999 | locus YDR334W, strain swr1, hits give low values 0.992 | locus YDR335W, strain msn5, hits give low values 0.992 | locus YDR388W, hits give low values 0.99 | locus YDR392W, strain spt3, hits give low values 1 | locus YDR502C, strain sam2, hits give low values 0.991 | locus YEL003W, strain gim4, hits give low values 0.998 | locus YEL037C, strain rad23, hits give low values 1 | locus YEL061C, strain CIN8 (second series), hits give low values 1 | locus YEL061C, strain CIN8, hits give low values 0.984 | locus YER015W, strain faa2, hits give low values 0.992 | locus YER016W, strain bim1, hits give low values 1 | locus YER110C, hits give low values 0.982 | locus YER111C, strain swi4, hits give low values 0.988 | locus YER155C, strain BEM2 (second series), hits give low values 0.991 | locus YER155C, strain BEM2, hits give low values 0.992 | locus YER167W, strain BCK2, hits give low values 0.989 | locus YFR010W, strain ubp6, hits give low values 1 | locus YGL078C, strain dbp3, hits give low values 0.99 | locus YGL086W, strain mad1, hits give low values 1 | locus YGL167C, strain pmr1, hits give low values 1.02 | locus YGL173C, strain kem1, hits give low values 0.974 | locus YGL227W, strain vid30, hits give low values 0.997 | locus YGL240W, strain doc1, hits give low values 0.991 | locus YGL248W, strain PDE1, hits give low values 0.98 | locus YGL253W, strain hxk2, hits give low values 0.994 | locus YGR078C, strain PAC10, hits give low values 0.99 | locus YGR135W, strain pre9, hits give low values 0.978 | locus YGR229C, strain SMI1, hits give low values 0.995 | locus YGR252W, strain gcn5, hits give low values 1.03 | locus YHR013C, strain ard1, hits give low values 0.987 | locus YHR027C, strain rpn1, hits give low values 0.987 | locus YHR030C, strain SLT2, hits give low values 0.997 and 0.963 | locus YHR079C, strain IRE1 (second series), hits give low values 0.996 | locus YHR079C, strain IRE1, hits give low values 0.976 | locus YHR094C, strain hxt1, hits give low values 0.987 | locus YHR129C, strain ARP1, hits give low values 0.993 | locus YHR142W, strain chs7, hits give low values 0.983 | locus YHR200W, strain rpn10, hits give low values 0.99 | locus YIL066C, strain RNR3, hits give low values 0.996 | locus YIL073C, strain SPO22, hits give low values 1.01 | locus YIL125W, strain kgd1, hits give low values 0.995 | locus YIR030C, strain dcg1, hits give low values 0.989 | locus YJL092W, strain hpr5, hits give low values 1 | locus YJL095W, strain BCK1 (second series), hits give low values 1 | locus YJL095W, strain BCK1, hits give low values 1 and 0.963 | locus YJL115W, strain asf1, hits give low values 0.997 | locus YJL129C, strain trk1, hits give low values 0.98 | locus YJL134W, strain LCB3, hits give low values 0.982 | locus YJL154C, strain vps35, hits give low values 0.988 | locus YJL164C, strain tpk1, hits give low values 1.01 | locus YJL166W, strain qcr8, hits give low values 0.989 | locus YJL168C, strain set2, hits give low values 0.996 | locus YJL187C, strain SWE1 (second series), hits give low values 0.98 | locus YJL187C, strain SWE1, hits give low values 1 | locus YJR043C, strain POL32, hits give low values 1.03 | locus YJR066W, strain TOR1, hits give low values 0.943

Reference: PubChem BioAssay AID1159580 (chemical genetic matrix, 2015)
